From PubChem BioAssay AID1159580 (chemical genetic matrix, 2015)
Among all 5,500 compounds or so, about 2,000 (36%) were called active. Roughly 18% stayed inconclusive and do not appear here. Cut-off read from the data, not from the text of the source: active = normalized growth mostly below about 0.91 (no sharp cut-off); inconclusive = no clear call, values can overlap the other calls; inactive = mostly above about 0.92. The list shows a part of the results.

Assay: chemical genetic growth profiling, strain panel (AID 1159580);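 note: tested at 20 µM; growth read once vehicle control cultures reached saturation at 30 °C; 1 = growth at the plate median or of vehicle wells; lower values mean less growth of the strain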
Conditions: growth OD

Measured: normalized growth

N#CCCN1C(=O)C2(OCCO2)c2ccccc21
inactive: S. cerevisiae deletion strains, locus YAL013W, strain DEP1, active compounds read low 1.01 | S. cerevisiae deletion strains, locus YBR229C, strain ROT2, active compounds read low 1.01 | S. cerevisiae deletion strains, locus YCL061C, strain MRC1, active compounds read low 1 | S. cerevisiae deletion strains, locus YDL101C, strain DUN1, active compounds read low 0.976 | S. cerevisiae deletion strains, locus YDR150W, strain NUM1, active compounds read low 0.977 | S. cerevisiae deletion strains, locus YEL061C, strain CIN8, active compounds read low 0.997 | S. cerevisiae deletion strains, locus YGR078C, strain PAC10, active compounds read low 1 | S. cerevisiae deletion strains, locus YHR030C, strain SLT2, active compounds read low 1 | S. cerevisiae deletion strains, locus YHR087W, strain rtc3, active compounds read low 0.991 | S. cerevisiae deletion strains, locus YJL187C, strain SWE1, active compounds read low 1 | S. cerevisiae deletion strains, locus YJR043C, strain POL32, active compounds read low 1 | S. cerevisiae deletion strains, locus YJR075W, strain HOC1, active compounds read low 1 | S. cerevisiae deletion strains, locus YLR039C, strain RIC1, active compounds read low 1.02 | S. cerevisiae deletion strains, locus YLR058C, strain SHM2 (second series), active compounds read low 1 | S. cerevisiae deletion strains, locus YLR085C, strain ARP6, active compounds read low 1.02 | S. cerevisiae deletion strains, locus YLR262C, strain YPT6, active compounds read low 1.02 | S. cerevisiae deletion strains, locus YML094W, strain GIM5, active compounds read low 0.986 | S. cerevisiae deletion strains, locus YMR219W, strain ESC1, active compounds read low 1.01 | S. cerevisiae deletion strains, locus YMR263W, strain SAP30, active compounds read low 1.05 | S. cerevisiae deletion strains, locus YMR307W, strain GAS1, active compounds read low 1.05 | S. cerevisiae deletion strains, locus YNL153C, strain GIM3, active compounds read low 1.02 | S. cerevisiae deletion strains, locus YNL298W, strain CLA4 (second series), active compounds read low 1 | S. cerevisiae deletion strains, locus YNL322C, strain KRE1, active compounds read low 0.997 | S. cerevisiae deletion strains, locus YNR030W, strain Alg12, active compounds read low 1 | S. cerevisiae deletion strains, locus YOL006C, strain TOP1, active compounds read low 1.02 | S. cerevisiae deletion strains, locus YPL055C, strain LGE1, active compounds read low 1.02 | S. cerevisiae deletion strains, locus YPL241C, strain CIN2, active compounds read low 1.01 | S. cerevisiae deletion strains, locus YPR135W, strain CTF4, active compounds read low 1.09 | S. cerevisiae strains, strain wild type, active compounds read low 1.02
